# Compound activity: PubChem, NMMLSC
# Most compounds without a hit are left out; they make up all but 0.2% or so of the library.
# Bcl-W Bim block – inhibitors of Bim binding to Bcl-W, primary screen, biochemical, multiplexed, bead-based flow cytometry; Bcl-2-like protein 2 (Homo sapiens), Q92843; Bim peptide-Bcl-W binding; inhibition, % at 10 µM; actives 0.02% (n = 190,000);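 note: higher means less fluorescent Bim peptide bound to Bcl-W beads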
# Target sequence (Q92843 whole entry, looked up): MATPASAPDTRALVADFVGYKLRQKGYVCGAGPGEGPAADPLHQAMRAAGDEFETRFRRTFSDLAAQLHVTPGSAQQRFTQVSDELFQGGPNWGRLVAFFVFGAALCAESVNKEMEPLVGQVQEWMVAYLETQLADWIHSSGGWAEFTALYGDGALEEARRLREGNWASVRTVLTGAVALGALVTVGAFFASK
# Bim-Bcl-2 – inhibitors of Bim-Bcl-2 binding, primary screen, biochemical, multiplexed, human Bcl-2 family; Apoptosis regulator Bcl-2 (Homo sapiens), P10415; Bead-based flow cytometry, Bim peptide-Bcl-2 binding; inhibition, % at 10 µM; actives 0.06% (n = 190,000); AID 950, 2007; in the data active = inhibition above about 40%
# Bcl-B Bim block – inhibitors of Bim-Bcl-B binding, primary screen, biochemical, multiplexed, human Bcl-2 family; actives 0.073% (n = 190,000); Bcl-2-like protein 10 (Homo sapiens), Q9HD36; AID 951, 2007; bead-based flow cytometry, Bim peptide-Bcl-B binding; inhibition, % at 10 µM
# Bim-Bcl-XL – inhibitors of Bim-Bcl-XL binding, primary screen, biochemical, multiplexed, bead flow cytometry, human Bcl-XL; AID 1007, 2008; actives 0.04% (n = 190,000); Bim peptide-Bcl-XL binding, fluorescence; Bcl-2-like protein 1 (Homo sapiens), Q07817; inhibition, % at 10 µM
# Bfl-1 Bim block – inhibitors of Bim binding to Bfl-1, primary screen, biochemical, multiplexed, bead-based flow cytometry | Bim-Bfl-1 binding inhibition | inhibition, % at 10 µM | actives 0.12% (n = 190,000) | AID 1008, 2008
# Numbers stand for hits; - = inactive. Cut-off read from the data, not from the text of the source, unless noted: active = inhibition above about 40%.
SMILES,Bcl-W Bim block,Bim-Bcl-2,Bcl-B Bim block,Bim-Bcl-XL,Bfl-1 Bim block
Clc1ccc(OCC#CCN2CCCC2)cc1,-,-,-,-,-
CN1CCN(c2ccc(N)cc2)CC1,-,-,61,-,-
O=C1NC(=O)C(=Cc2ccc(-c3cc(Cl)ccc3[N+](=O)[O-])o2)C(=O)N1,-,-,-,-,45
CN(C)c1ccc(C=C2C(=O)NC(=O)NC2=O)cc1[N+](=O)[O-],-,-,-,-,48
COc1ccc(N2C(=O)CC(N3CC=C(c4ccccc4)CC3)C2=O)cc1 (stereo unspecified),-,-,-,-,-
CN(C)c1ccc(C=C2C(=O)NC(=S)NC2=O)cc1[N+](=O)[O-],-,-,-,-,-
